In all, about 5,500 compounds went through this assay and about 2,000 (36%) were called active. Not shown: some 18% with an inconclusive outcome. No stated cut-off is given here; in the data, active means normalized growth mostly below about 0.91 (no sharp cut-off); inconclusive means no clear call, values can overlap the other calls; inactive means mostly above about 0.92. Some of the results follow.
Test: chemical genetic growth profiling, strain panel (AID 1159580);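 further: tested at 20 µM; growth read once vehicle control cultures reached saturation at 30 °C; 1 = growth at the plate median or of vehicle wells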
Details: S. cerevisiae deletion strains, growth OD
[1] = locus YAL040C, strain CLN3, stronger effect = lower value
[2] = locus YCL061C, strain MRC1 (second series), stronger effect = lower value
[3] = locus YER002W, strain NOP16, stronger effect = lower value
[4] = locus YGR078C, strain PAC10, stronger effect = lower value
[5] = locus YMR307W, strain GAS1, stronger effect = lower value
[6] = locus YNL175C, strain NOP13, stronger effect = lower value
[7] = locus YNL197C, strain WHI3, stronger effect = lower value
[8] = locus YNL224C, strain SQS1, stronger effect = lower value
[9] = locus YOR083W, strain WHI5 (second series), stronger effect = lower value

Measured: normalized growth

CCn1c(=O)[nH]c2cc(Cl)c(Cl)cc21
inactive: [1] 0.99 | [2] 1.01 | locus YDR363W, strain ESC2, stronger effect = lower value 0.992 | [3] 0.986 | [4] 0.992 | locus YMR263W, strain SAP30, stronger effect = lower value 1 | [5] 1 | [6] 0.98 | [7] 1 | [8] 1 | locus YNL322C, strain KRE1, stronger effect = lower value 1.01 | [9] 1.04

Nc1ccc2c3c(cccc13)C(=O)NC2=O
inactive: [1] 0.997 | [2] 1 | [3] 0.998 | [4] 0.981 | [5] 0.995 | locus YNL128W, strain TEP1, stronger effect = lower value 0.988 | [6] 0.999 | [7] 1.01 | [8] 0.985 | [9] 0.965 | locus YPL055C, strain LGE1, stronger effect = lower value 1.01

COC1=C(OC)C(=O)C(CCCCCCCCCCO)=C(C)C1=O
inactive: locus YHR030C, strain SLT2, stronger effect = lower value 0.964 | locus YHR079C, strain IRE1, stronger effect = lower value 0.937 | locus YJL095W, strain BCK1, stronger effect = lower value 0.982 | locus YJR066W, strain TOR1, stronger effect = lower value 0.934 | locus YLR113W, strain HOG1, stronger effect = lower value 0.922 | locus YNL183C, strain NPR1, stronger effect = lower value 0.92 | locus YOR231W, strain MKK1, stronger effect = lower value 0.972 | locus YPL256C, strain CLN2, stronger effect = lower value 0.964
